Bioassay records: PubChem BioAssay, several laboratories
CCHFV vOTU inh: blocks the CCHF virus ovarian tumor domain protease; CCHFV vOTU protease, Pep-AMC fluorescence; inhibition, % at 11.5 µM; AID 651958; actives 0.55% (n = 370,000); in the data active = inhibition above about 30%; also: 0% = vehicle wells with enzyme and 100% = no enzyme wells
BoNT F protease: BoNT F light chain protease inhibition. Multiplex microsphere protease cleavage assay, flow cytometry. inhibition, % at 10 µM. actives 0.22% (n = 360,000); in the data active = inhibition above about 35%, passing the limit was not always enough; inconclusive = no clear call, values can overlap the other calls; also: plate controls were buffer without enzyme for full effect and enzyme alone for no effect
Anthrax LF prot: blocks Bacillus anthracis lethal factor protease; P15917; multiplex microsphere protease cleavage assay, LF; inhibition, % at 10 µM; actives 0.12% (n = 360,000); AID 588501; also: plate controls were buffer without enzyme for full effect and enzyme alone for no effect
BoNT A protease: inhibitors of Botulinum neurotoxin A light chain protease | multiplex microsphere protease substrate cleavage, flow cytometry | inhibition, % at 10 µM | actives 0.17% (n = 360,000); also: plate controls were buffer without enzyme for full effect and enzyme alone for no effect
Autofluor counter: flagged as autofluorescent in microsphere protease counterscreen. compound autofluorescence counterscreen, microsphere flow cytometry; stronger effect = higher value. fluorescence intensity (concentration not given with the values). actives 3.1% (n = 360,000); in the data active = fluorescence intensity above about 16000; inconclusive = no clear call, values can overlap the other calls
SARS 3CLpro inh: SARS-CoV 3CLpro protease inhibition | P0C6X7 | inhibition, % at 6 µM | AID 1706 | actives 0.14% (n = 290,000) | recombinant SARS-CoV 3CLpro, quenched FRET peptide cleavage; in the data active = inhibition above about 12%
Numbers without * were called inactive. Shown are actives, neighbours in structure and some others; about 3.9% of the full set was active somewhere. Rule as the data show it, unless noted: active = inhibition above about 30%; inconclusive = no clear call, values can overlap the other calls; inactive = below that.

Results for Cc1ccc(NC(=S)NC(NC(=O)c2ccccc2C)C(Cl)(Cl)Cl)c(C)c1 (centres undefined) ?
CCHFV vOTU inh: 15; BoNT F protease: -5; Anthrax LF prot: -8; BoNT A protease: 0; Autofluor counter: 4514; SARS 3CLpro inh: 13*

How did COc1ccc(CCNC(=O)Cn2ncc3c2-c2cc(C)ccc2OC3)cc1 do in these assays?
CCHFV vOTU inh: 10

How did Oc1ccc(Br)cc1CNc1cccc2cccnc12 do in these assays?
CCHFV vOTU inh: 18; BoNT F protease: inconclusive; Anthrax LF prot: -2; BoNT A protease: -2; Autofluor counter: 3766; SARS 3CLpro inh: -2

Results for O=C(COC(=O)c1cnccn1)c1ccc2c(c1)CCCC2 ?
CCHFV vOTU inh: -6; BoNT F protease: 2; Anthrax LF prot: -5; BoNT A protease: 2; Autofluor counter: 20610*; SARS 3CLpro inh: 1

How did Cc1ccc(NC(=O)c2cc(-c3cccs3)on2)cc1 do in these assays?
CCHFV vOTU inh: 6; BoNT F protease: -4; Anthrax LF prot: 3; BoNT A protease: -1; Autofluor counter: 3274; SARS 3CLpro inh: -4

Results for CCCCCCc1nc2ccccc2c(=O)n1NC(=O)c1c(O)c2c(n(CC(C)C)c1=O)CCCC2 ?
CCHFV vOTU inh: 2; BoNT F protease: -29; Anthrax LF prot: -4; BoNT A protease: 0; Autofluor counter: 4770; SARS 3CLpro inh: 0

What do the screens show for `C=CCON/C(CCC)=C1\C(=O)CC(C)(C)CC1=NC`?
CCHFV vOTU inh: -1; BoNT F protease: -2; Anthrax LF prot: 2; BoNT A protease: 0; Autofluor counter: 5842; SARS 3CLpro inh: 6

Results for CC(=O)c1ccc(N2CCN(C(=S)Nc3ccccc3)CC2)cc1 ?
CCHFV vOTU inh: 11; BoNT F protease: -8; Anthrax LF prot: 0; BoNT A protease: -1; Autofluor counter: 9699; SARS 3CLpro inh: 3

What do the screens show for `CCCCCCSc1cc(-c2nc3cc(C)ccn3c2NC2CCCCC2)ccc1OC`?
CCHFV vOTU inh: 6; BoNT F protease: 3; Anthrax LF prot: -7; BoNT A protease: 0; Autofluor counter: 15927

How did COc1cc(CNn2nnnc2N)ccc1OCC(=O)NC(C)(C)C do in these assays?
CCHFV vOTU inh: 2; BoNT F protease: -1; Anthrax LF prot: -1; BoNT A protease: 1; Autofluor counter: 23140*; SARS 3CLpro inh: 0

Results for COc1ccc(Cl)cc1NC(=O)Nc1ccc(Br)cn1 ?
CCHFV vOTU inh: -17; BoNT F protease: -6; Anthrax LF prot: -3; BoNT A protease: inconclusive; Autofluor counter: 17461*; SARS 3CLpro inh: 1

How did Cc1ccc(N2CCCn3c2cc(C)c(C#N)c3=O)cc1Cl do in these assays?
CCHFV vOTU inh: 8; BoNT F protease: 6; Anthrax LF prot: -6; BoNT A protease: 2; Autofluor counter: 15477; SARS 3CLpro inh: -3

Results for COC(=O)[C@]12C[C@H](CC(=O)N3CCC(c4ccccc4)CC3)C(=O)N(Cc3ccccc3)C1=C[C@H](COCc1ccccc1)O[C@@H]2C ?
CCHFV vOTU inh: 15

Results for COc1ccc(C(=O)c2oc3ccccc3c2N)cc1 ?
CCHFV vOTU inh: -2; BoNT F protease: -8; Anthrax LF prot: -2; BoNT A protease: -4; Autofluor counter: 20810*; SARS 3CLpro inh: 5

What do the screens show for `COC(=O)c1ccccc1S(=O)(=O)N(CCCO)Cc1cc2c(C)ccc(C)c2[nH]c1=O`?
CCHFV vOTU inh: -15; BoNT F protease: 2; Anthrax LF prot: -6; BoNT A protease: -1; Autofluor counter: 22748*; SARS 3CLpro inh: -4

What do the screens show for `COC(=O)c1ccccc1NC(=O)Nc1cc(C)cc(C)n1`?
CCHFV vOTU inh: -8; BoNT F protease: 6; Anthrax LF prot: -1; BoNT A protease: 4; Autofluor counter: 21356*; SARS 3CLpro inh: -5

How did COCCCNC(=O)c1ccc2c(=O)n(CC3CCCO3)c(=S)[nH]c2c1 (centres undefined) do in these assays?
CCHFV vOTU inh: -6; BoNT F protease: -4; Anthrax LF prot: -7; BoNT A protease: 0; Autofluor counter: 16266*; SARS 3CLpro inh: -9

Results for C[C@@H]1CN([C@@H](C)CO)C(=O)CCCn2nncc2CO[C@@H]1CN(C)C(=O)Nc1ccccc1C(F)(F)F ?
CCHFV vOTU inh: 27; BoNT F protease: 4; Anthrax LF prot: -2; BoNT A protease: 0; Autofluor counter: 2873

What do the screens show for `CCOC(=O)N1CCN(C(=O)COc2ccc(S(=O)(=O)NCC(C)C)cc2C)CC1`?
CCHFV vOTU inh: -1; BoNT F protease: -3; Anthrax LF prot: -1; BoNT A protease: -2; Autofluor counter: 21204*; SARS 3CLpro inh: -3

Results for CC(=O)c1sc(NC(=O)C=C(C)C)nc1C ?
CCHFV vOTU inh: 7; BoNT F protease: -3; Anthrax LF prot: -5; BoNT A protease: -2; Autofluor counter: 17371*; SARS 3CLpro inh: -1

Results for Cc1nnc2n1N=CC=C(c1ccccc1)S2 ?
CCHFV vOTU inh: -3; BoNT F protease: 7; Anthrax LF prot: 5; BoNT A protease: 1; Autofluor counter: 8594; SARS 3CLpro inh: 0

Results for NC1=NC2(CCCCC2)N(c2ccc(F)cc2)C(N)=N1 ?
CCHFV vOTU inh: 12; BoNT F protease: 11; Anthrax LF prot: -2; BoNT A protease: 0; Autofluor counter: 3563; SARS 3CLpro inh: -3

Results for CCN(CCCNC(=O)c1c(C)cc(=O)oc1C)c1cccc(C)c1 ?
CCHFV vOTU inh: 1; BoNT F protease: 2; Anthrax LF prot: -7; BoNT A protease: 1; Autofluor counter: 22991*; SARS 3CLpro inh: -3

Results for Cc1ccc(OCC(O)Cn2c(=N)n(CCN3CCCCC3)c3ccccc32)cc1 (centres undefined) ?
CCHFV vOTU inh: -1; BoNT F protease: -6; Anthrax LF prot: -4; BoNT A protease: -1; Autofluor counter: 24505*; SARS 3CLpro inh: 1

How did COc1ccccc1-c1cnc(C(O)c2ccc(Cl)c(Cl)c2)[nH]1 (centres undefined) do in these assays?
CCHFV vOTU inh: 21; BoNT F protease: -6; Anthrax LF prot: 0; BoNT A protease: 0; Autofluor counter: 3388

What do the screens show for `Cc1ccc(S(=O)(=O)N2CCC(C(=O)NCCCN3CCOCC3)CC2)cc1`?
CCHFV vOTU inh: -9; BoNT F protease: -4; Anthrax LF prot: -2; BoNT A protease: -1; Autofluor counter: 4898

How did Cc1ccc(-c2cnn(-c3cccc([N+](=O)[O-])c3)c2N)cc1 do in these assays?
CCHFV vOTU inh: 6; BoNT F protease: 0; Anthrax LF prot: -2; BoNT A protease: 0; Autofluor counter: 23689*; SARS 3CLpro inh: 1

Results for CC(C)(C)c1cc(NC(=O)c2ccco2)no1 ?
CCHFV vOTU inh: -10; BoNT F protease: -2; Anthrax LF prot: 0; BoNT A protease: 1; Autofluor counter: 5608; SARS 3CLpro inh: -6

What do the screens show for `S=c1[nH]nc(Cc2ccccc2)n1-c1ccccc1`?
CCHFV vOTU inh: -2; BoNT F protease: 1; Anthrax LF prot: 1; BoNT A protease: inconclusive; Autofluor counter: 19172*; SARS 3CLpro inh: -4
